# Bioassay records (PubChem)
# The entries come from a sample that favours hits as a whole.
# IMPase cell inh = membrane-permeable compound that blocks inositol monophosphatase; inhibition (IP1 accumulation), % at 46.1 µM; 120,000 tested, under 10 active; P97697; CHO-M1 cells, IP1 accumulation, HTRF TR-FRET ratio; AID 901; active means well fitted curve in the direction sought with a large enough effect in the signal ratio, not every such curve was filed as active; inconclusive means small, poorly fitted or top-dose-only effect, or a change in a side signal; inactive means no such curve, though single readings can be large or run the other way; the % refers to the signal ratio;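 further: cells stimulated with carbachol in lithium chloride buffer; plate controls were DMSO basal wells for no effect and reference inhibitor wells for full effect; higher means more IMPase inhibition seen as more IP1 and lower FRET ratio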
# Target sequence (P97697 whole entry, looked up): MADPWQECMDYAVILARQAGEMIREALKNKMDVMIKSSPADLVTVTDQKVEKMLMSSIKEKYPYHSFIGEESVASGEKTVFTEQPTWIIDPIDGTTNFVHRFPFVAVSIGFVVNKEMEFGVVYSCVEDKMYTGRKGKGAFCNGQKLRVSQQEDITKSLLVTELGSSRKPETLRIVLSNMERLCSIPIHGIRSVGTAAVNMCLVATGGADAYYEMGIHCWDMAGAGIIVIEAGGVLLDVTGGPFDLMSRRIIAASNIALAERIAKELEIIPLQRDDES
#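 The IP-One HTRF competitive assay in carbachol-stimulated CHO-M1 cells quantifies cellular IP1. Compounds spanned up to 46 uM final, and activity is expressed as AC50 from concentration-response fits of the ratio and donor data.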
# LMNA splice mod = modulators of lamin A splicing. HeLa LMNA splicing GFP/RFP minigene ratio, 48 h. Potency, µM (top dose mostly 46.1 µM), for inactives: at the highest dose ratio change, negative = inhibition, most hits filed as inhibitors. 200,000 tested, 0.01% active; active means well fitted inhibition curve with a large enough effect in the signal ratio, with a control signal flat, not every such curve was filed as active; inconclusive means small, poorly fitted or top-dose-only effect, or effect the other way, or a change in a side signal; the % refers to the signal ratio; further: potency means the concentration at half of the fitted maximal effect
#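 S3 HeLa cells stably expressing lamin A-EGFP splicing minigene plus DsRed2, 600 cells/well, 48 h compound exposure at 37C. Laser-scanning cytometry; analysed as GFP (500-530 nm)/RFP (575-640 nm) total intensity ratio; 0.5% DMSO vehicle.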
# PNC assembly inh = blocks assembly of the perinucleolar compartment; PC3M PTB-GFP, PNC prevalence imaging, 16 h; active compounds read low; activity change (PNC), negative = inhibition, % at 10 µM; 140,000 tested, 3.1% active;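 active means readout at or below -70, meaning at least 70% loss of cells showing the perinucleolar compartment, a nuclear body marking cancer cells; inconclusive means readout between -30 and a set limit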;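 further: plate controls were DMSO wells for no effect and camptothecin positive control wells for full effect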
#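 Read-out is percentage of cells bearing a perinucleolar compartment, from automated 20x imaging of fixed, Hoechst-stained PC3M PTB-GFP cells. Cells were seeded 4 h, then exposed 16 h to compound (23 nl of library stock) in duplicate plates.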
# Starred values were filed as active, the others as inactive; ? = inconclusive; · = no result given; [ ] = remark or other dose. Unless noted, on the % scale 0 is the no-effect control and ±100 the full control effect.
SMILES,IMPase cell inh,LMNA splice mod,PNC assembly inh
COc1ccc(-n2nnc3c(SCC(=O)Nc4ccc5c(c4)OCCO5)ncnc32)cc1,-10,-6%,-83*
Cc1ccc(NC(=O)Cn2cnc3c(cnn3C(C)(C)C)c2=O)cc1,0,4%,-100*
Cc1nn(C)cc1CNC(=O)c1cccc(Br)c1,0,-3%,13
Cc1cc(NS(=O)(=O)c2ccc(NC(=O)COc3ccc(Cl)cc3)cc2)nc(C)n1,5,·,·
CCOc1ccc2nc(NC(=O)c3ccccc3)sc2c1,-8,·,·
CCCCC[C@H](O)/C=C/C1=C(CCCCCCC(=O)O)C(=O)CC1,·,?,-115*
CC1(C)Cc2c(C#N)c(SCC(=O)c3ccccc3)nc(N3CCOCC3)c2CO1,3,-8%,?
O=c1cc(CSc2nnc(COc3ccccc3)n2-c2ccccc2)c2ccccc2[nH]1,·,5%,38
COc1ccc(Cn2nnnc2C(c2ccncc2)N2CCOCC2)cc1 (stereo not given),-3,2%,-99*
COc1ccc(CN(C(=O)c2snc(C(N)=O)c2N)C(C(=O)NC(C)(C)C)c2ccco2)cc1 (stereo not given),1,4%,-101*
Cc1ccc(CNc2nc(-c3ccco3)nn2S(C)(=O)=O)cc1,·,-10%[46 µM],·
Cc1ccc(OCC(=O)N(Cc2ccco2)c2ccccn2)cc1,·,6%[46 µM],·
CN1C(C(=O)Nc2ccccn2)C(=O)c2sc(Cl)cc2S1(=O)=O (stereo not given),·,-15%,·
CCOC(=O)C1CCN(C(=O)COC(=O)c2ccc3c(c2)C(=O)N(c2ccc(OCC)cc2)C3=O)CC1,·,-16%[9.22 µM],·
C=C1C(=O)C=C2CN(C(=O)c3ccccc3)[C@@](Cc3ccc(F)cc3)(C(=O)OC)[C@@H]12,·,?,-119*
COc1ccnc(CSC(N)=Nc2ccccc2OC)c1,-4,5%,-81*
CCCCCCCN1N=C(C)C(C(=O)c2ccccc2)C1=O (stereo not given),-4,?,-85*
CCCN1C2=NCCN2c2ccccc21,-3,?,29
COc1cc(C2CC(=O)n3c(nc4ccccc43)S2)cc(OC)c1OC (stereo not given),-5,5%,-98*
O=C(CCC(=O)N/N=C/c1cc(Cl)cc(Cl)c1O)NCc1ccccc1,·,16%[46 µM],·
CC(C)(C)c1ccc(C(=O)Nc2ccccc2NC(=O)c2ccco2)cc1,9,-6%,56
CCc1ccc(CN2CCc3nc(N4CCN(c5ccccc5F)CC4)ncc3C2)cc1,·,-2%[46 µM],·
Cc1nnsc1SCCNC(=O)c1c(F)cccc1F,-4[1.84 µM],10%,-82*
CCCN1CN(Cc2ccccc2)CNC1=S,4,-5%,?
O=C(O)Cn1cc2c(n1)CCCCC2,3,8%,?
SMILES,IMPase cell inh,LMNA splice mod,PNC assembly inh
Cc1cc(C(=O)N/N=C/c2ccco2)c2ccccc2n1,·,-27%,22
CCSc1nnc(NC(=O)CSc2nnc(CNC(=O)c3ccccc3F)o2)s1,·,?,-124*
COc1cccc(C(=O)Nc2ccc3oc(-c4cccc5c(Br)cccc45)nc3c2)c1,-1,·,·
CCCC(=O)Nc1cc(C(=O)NCc2ccccc2)ccc1S(=O)(=O)c1ccc(Cl)cc1,·,5%[46 µM],·
Cc1cc(C)nc(NC(=O)c2cccc([N+](=O)[O-])c2C)n1,1,9%,4
O=C(COc1cccc(Br)c1)N/N=C1\CCSC1,·,-3%[46 µM],·
CNC(=O)c1ccccc1NC(=O)c1c(O)c2c([nH]c1=O)CCCC2,7,-2%,41
Cc1cc(O)ccc1C1(c2ccc(O)cc2C)OC(=O)c2ccccc21,-1,?,-9
CCOC(=O)c1cnn2c(N)c(C#N)nnc12,1,9%,-117*
COc1ccc(OC)c(NS(=O)(=O)c2ccc3[nH]c4c(c3c2)CCCCC4)c1,·,-26%[46 µM],·
Cc1nc2ccccc2c(=O)n1NS(C)(=O)=O,0,-1%,-112*
CCCN(CCC)C(=O)CSc1nc2ccccc2c(=O)n1C1CCCC1,10,?,?
O=C(Nc1ccccc1)Nc1ccc(F)c([N+](=O)[O-])c1,·,?,2
C=CCNC(=S)NCc1ccc(CNC(=S)NCC=C)cc1,·,14%[46 µM],·
COc1ccccc1CNC(=O)C(=O)NCC(c1cccnc1)N1CCN(c2ccccc2)CC1 (stereo not given),·,-20%[46 µM],·
O=C(Nc1ccccc1C(=O)NCc1ccco1)c1ccco1,6,7%,25
Cc1cc(Nc2ccccc2C(=O)O)nc2nc3ccccc3c(=O)n12,0,-6%,-90*
